The values that follow come from PubChem BioAssay AID651692 (Broad Institute, 2012).

Results with a measured potency or affinity are listed apart. Values without a mark were called inactive.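 The calls were made as follows: active = fitted half-maximal concentration for loss of cell signal no higher than twice the top valid tested concentration; inconclusive = flat curve at 30 to 70% inhibition, or poor fit; inactive = flat within 30%, signal rise, or potency above limit.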

This assay can be described thus: MDA-MB-231 cell growth inhibition, dose response, cytotoxicity control for RAD54 inhibitor project, CellTiter-Glo luminescence, cherry-pick (AID 651692).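 Also: 0% = median of sample compound wells and -100% = staurosporine control wells; more negative values mean stronger loss of viable cell signal.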 The conditions noted are these: MDA-MB-231 viability, 24 h; series mostly up to 26 µM; activity change, negative = growth inhibition: at the top concentration.
In the case of `CCOC(=O)c1cnc2c(Cl)cccc2c1NCCCN1CCOCC1`, the “activity change, negative = growth inhibition” value was 8.64%.

Take `CCCN(CCC)CCCNC(=O)c1cc2c(=O)[nH]c3ccccc3c2s1`: the “activity change, negative = growth inhibition” value was 0.356%.

For `CCN(CC)CCNc1cccc2sc3ccccc3c(=O)c12`, the “activity change, negative = growth inhibition” value was -14.9%.

For the compound `CN1CCN(CCNC(=O)c2cc3c(=O)n(C)c4ccccc4c3n2C)CC1`, the “activity change, negative = growth inhibition” value is -5.11%.

With `Cn1c(NCCN2CCCC2)nc2cc(-c3ccsc3)sc2c1=O`, the “activity change, negative = growth inhibition” value was 4.38%.

With `COc1ccc(-c2nc(C(=O)NCCCN3CCOCC3)cc3c2[nH]c2ccccc23)cc1OC`, the “activity change, negative = growth inhibition” value is -13.7%.

`Cc1ccc2oc(=O)c3cc(C(=O)NCCCN4CCN(C)CC4)sc3c2c1`: the “activity change, negative = growth inhibition” value was 6.21%.

Take `COc1ccc(-c2cc(NC=O)c3ncc(-c4cccc(C(=O)NCCN(C)C)c4)n3c2)cc1`: the “activity change, negative = growth inhibition” value was -4.06%.

Take `CN1CCN(CCCNC(=O)c2cc3c(=O)oc4ccccc4c3s2)CC1`: the “activity change, negative = growth inhibition” value was 2.62%.

Take `Cc1ccc2nc(C)c3c(c2c1)N(c1ccc(F)cc1)CC3`: the “activity change, negative = growth inhibition” value is -8.5%.

In the case of `CN(C)CCNC(=O)c1cccc(-c2cnc3c(NC=O)cc(-c4ccccc4F)cn23)c1`, the “activity change, negative = growth inhibition” value was -5.66%.

Turning to `COC(=O)c1c(NC(=O)c2ccc([N+](=O)[O-])o2)sc2c1CCN(C(C)C)C2`, the “activity change, negative = growth inhibition” value was 12.9%.

As to `NCCN1CCN(CCN)CC1`, the “activity change, negative = growth inhibition” value is 1.41%.

Take `Nc1c(C(=O)NCCN2CCOCC2)c2nc3ccccc3nc2n1-c1ccccc1`: the “activity change, negative = growth inhibition” value is 7.11%.

Regarding `COC(=O)Nc1nnc(COc2ccccc2)s1`, the “activity change, negative = growth inhibition” value was 1.91%.

On to `CCN(CC)CCNC(=S)Nc1ccc2nc(N3CCN(C)CC3)cc(C)c2c1`, for which the “activity change, negative = growth inhibition” value is -1.16%.

Regarding `Cc1ccc(OCC(=O)Nc2cccc(-c3nnc(-c4ccccc4)o3)c2)c(C)c1`, the “activity change, negative = growth inhibition” value was -3.67%.

As to `Cc1cc(N2CCN(C)CC2)nc2ccc(NC(=S)NCCCN3CCN(C)CC3)cc12`, the “activity change, negative = growth inhibition” value was 2.27%.

`CN1CCN(c2ncnc3c2[nH]c2ccc(F)cc23)CC1`: the “activity change, negative = growth inhibition” value is 7.02%.

Consider `CN1CCc2[nH]c3ccc(C(=O)NN)cc3c2C1`, for which the “activity change, negative = growth inhibition” value was -1.61%.

As to `CCN(CC)CC(O)c1ccc2ccc3ccc(O)cc3c2c1` (centres undefined), the “activity change, negative = growth inhibition” value was -4.8%.

With `Cc1ccc2nc3c(cc(C(=O)NCCN4CCOCC4)c(=N)n3CCCN3CCOCC3)c(=O)n2c1`, the “activity change, negative = growth inhibition” value is 3.06%.

In the case of `CCN1CCN(CCCNC(=O)c2cc3c(=O)oc4ccc(C)cc4c3s2)CC1`, the “activity change, negative = growth inhibition” value was 1.05%.

Regarding `Cn1c(NCCN2CCCC2)nc2cc(-c3ccccc3)sc2c1=O`, the “activity change, negative = growth inhibition” value was -6.96%.

For `CN(C)CCCN1C(=O)c2cccc3cccc(c23)C1=O`, the “activity change, negative = growth inhibition” value is 10.8%.

Take `CCCN1CCN(CCCNC(=O)c2cc3c(=O)n(C)c4ccccc4c3n2C)CC1`: the “activity change, negative = growth inhibition” value is -3.42%.

Take `CCOC(=O)c1c(C)n(C)c2ccc(OCC(O)CN3CCN(C)CC3)cc12` (centres undefined): the “activity change, negative = growth inhibition” value is 9.74%.

For `CCN(CC)CCn1c2ccccc2c2nc3ccc([N+](=O)[O-])cc3cc21`, the “activity change, negative = growth inhibition” value was -13.4%.

On to `CCCN(CCC)CCCNC(=S)Nc1ccc2nc(N3CCCC3)cc(C)c2c1`, for which the “activity change, negative = growth inhibition” value is -3.41%.

As to `Cc1ccc2oc(=O)c3cc(C(=O)NCCCN4C(C)CCCC4C)sc3c2c1` (centres undefined), the “activity change, negative = growth inhibition” value is 4.27%.

`Nc1cc2c3c(cccc3c1)C(=O)N(CCN1CCCC1)C2=O`: the “activity change, negative = growth inhibition” value is -21.8%.

With `O=C(Nc1cccc([N+](=O)[O-])c1)c1cc(S(=O)(=O)N2CCOCC2)cs1`, the “activity change, negative = growth inhibition” value is 10.7%.

As to `COc1ccc2cc3cc(C(=O)NCCCN4CCOCC4)oc3nc2c1`, the “activity change, negative = growth inhibition” value is 17.1%.

As for `CN1CCCC1CCNc1ccc2c(=O)c3ccccc3oc2c1` (centres undefined), the “activity change, negative = growth inhibition” value is 6.49%.

As to `CC(C)OCC(O)CN1CCN(CCN2C(=O)c3cccc4cccc(c34)C2=O)CC1` (centres undefined), the “activity change, negative = growth inhibition” value was 1.81%.

Turning to `O=C(NN1CCOCC1)c1cc(-c2ccc(Cl)c(Cl)c2)nc2ccccc12`, the “activity change, negative = growth inhibition” value was 0.843%.

For the compound `Cc1cc(C)n(-c2nc(NCCN(C)C)c3c4c(sc3n2)COC(C)(C)C4)n1`, the “activity change, negative = growth inhibition” value was -9%.

Turning to `CCN(CC)CCn1c2ccccc2c2nc3ccccc3nc21`, the “activity change, negative = growth inhibition” value is 1.86%.

Regarding `C=CCc1ccccc1OCC(O)CN1CCN(CCN2C(=O)c3cccc4cccc(c34)C2=O)CC1` (centres undefined), the “activity change, negative = growth inhibition” value is -13.7%.
